Test results taken from PubChem BioAssay (NCATS).
Inconclusive results are not listed. Starred links: 1 amine or outer side, 2 acyl side, 3 side chain; linkers in the order of their positions; H or OH if unused. Positions of bridges follow the written chain, without caps; N, C: chain ends. Bridge positions count the residues as written; N and C are the ends. Non-standard residues stand in square brackets, D forms with d. Square brackets hold non-standard residues; d marks the D form. Residues, ends and D or L forms follow the SMILES beside them. Peptide text beside a SMILES is read from it. * marks the point of attachment. *: point of attachment. Ileψ(thiazoline)Cys = CC[C@H](C)[C@H](N)C1=N[C@H](C(=O)*)CS1; X1 = NC1=N[C@@H](O)C[C@@H]([C@@H](N[*:1])C(=O)[*:2])N1; ΔAla(Z-3-ureido) = NC(=O)N/C=C(\N)C(=O)O; d(aIle) = CC[C@H](C)[C@@H](N)C(=O)O; β3hOrn = NCCC[C@H](N)CC(=O)*; dOrn = NCCC[C@@H](N)C(=O)O; Dap = NC[C@H](N)C(=O)O

Assay: qHTS Assay for Lipid Storage Modulators (AID 1519)
Conditions: Drosophila S3 cells, BODIPY lipid droplet/cell ratio, laser cytometry; measured here: cell count channel max response; cells loaded with oleic acid
How it was run: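 Cells seeded at 5,000 per well were treated with compounds over a concentration series and loaded with oleic acid (400 uM, as added). Lipid droplet fluorescence (488 nm excitation, 500-530 nm channel) was read by laser-scanning cytometry and normalized to 20 uM Triacsin C.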

Structure (SMILES)	max response [%]
C[C@@H]1C[C@H]2[C@@H]3C[C@H](F)C4=CC(=O)C=C[C@@]4(C)[C@]3(F)[C@H](O)C[C@]2(C)[C@@]1(O)C(=O)CO	0.642
C[N+]1(C)CCC[C@H]1C(=O)[O-]	6.12
C[C@H](O)Cn1cnc2c1c(=O)n(C)c(=O)n2C	-2.3
CCCCC[C@H](O)/C=C\[C@@H]1[C@H](O)CC(=O)[C@@H]1CCCCCCC(=O)O	-5.83
CC(=C(CCOP(=O)(O)O)SC(=O)c1ccccc1)N(C=O)Cc1cnc(C)nc1N	-3.81
CC(C)(CO)[C@H](O)C(=O)NCCC(=O)O	7.75
NC[C@@H]1O[C@@H](O[C@H]2[C@H](O)[C@H](O[C@@H]3O[C@H](CO)[C@@H](O)[C@H](N)[C@@H]3O)[C@@H](N)C[C@H]2N)[C@H](N)C[C@@H]1O	-4.83
S=C(NC1CCCCC1)N1CCC([C@H]2C=NC=N2)CC1	-0.275
CCc1c(C)[nH]c2c1C(=O)[C@H](CN1CCOCC1)CC2	-8.85
C=C1c2c(Cl)ccc(O)c2C(O)=C2C(=O)[C@@]3(O)C(O)=C(C(N)=O)C(=O)[C@@H](N(C)C)[C@@H]3[C@@H](O)[C@H]12	-8.18
CCC(=O)OCC(=O)[C@@]1(OC(=O)CC)[C@H](C)C[C@@H]2[C@@H]3[C@H]([C@@H](O)C[C@@]21C)[C@]1(C)C=CC(=O)C=C1C[C@@H]3Cl	-9.62
Nc1nc(=S)c2ncn([C@H]3O[C@@H](CO)[C@@H](O)[C@@H]3O)c2[nH]1	2.2
C[C@H](CCC(=O)O)[C@H]1CC[C@@H]2[C@H]3[C@@H](CC[C@@]21C)[C@]1(C)CC[C@H](O)C[C@@H]1C[C@@H]3O	-6.52
CS(=O)(=O)c1ccc([C@H](O)[C@H](CF)NC(=O)C(Cl)Cl)cc1	1.07
CC[C@]1(c2ccccc2)NC(=O)N(C)C1=O	11.1
CC[C@H](C)[C@H](N)C1=N[C@H](C(=O)N[C@@H](CC(C)C)C(=O)N[C@@H](CCC(=O)O)C(=O)N[C@@H](C(=O)N[C@H]2CCCCNC(=O)[C@@H](CC(N)=O)NC(=O)[C@@H](CC(=O)O)NC(=O)[C@@H](Cc3cnc[nH]3)NC(=O)[C@@H](Cc3ccccc3)NC(=O)[C@@H]([C@@H](C)CC)NC(=O)[C@@H](CCCN)NC2=O)[C@@H](C)CC)CS1 ({Ileψ(thiazoline)Cys}-LE[d(aIle)]K[dOrn][d(aIle)][dF][dH][dD][dN]; lactam 4-C)	-6.25
CO[C@@H]1C=CO[C@]2(C)Oc3c(C)c(O)c4c(O)c(c(C=NN5CCN(C)CC5)c(O)c4c3C2=O)NC(=O)C(C)=CC=C[C@H](C)[C@H](O)[C@H](C)[C@H](O)[C@H](C)[C@H](OC(C)=O)[C@H]1C	-4.36
COCCOC(=O)C1=C(C)NC(C)=C(C(=O)OC(C)C)[C@H]1c1cccc([N+](=O)[O-])c1	-5.25
C=C1CC23C[C@H]4[C@@H]5[C@@]6(C)C[C@H](OC(=O)c7ccccc7)[C@@H](OC(C)=O)[C@]57[C@@H]2[C@@H](OC(C)=O)[C@H]1[C@@H](O)[C@H]3[C@H]7N4C6	-3.09
O=C(N/N=C\c1ccc([N+](=O)[O-])o1)c1ccc(O)cc1	-7.99

Structure (SMILES)	max response [%]
C[C@@H](CNC1CCCCC1)OC(=O)c1ccccc1	-16.8
CCOC(=O)O[C@@H](C)OC(=O)[C@@H]1N2C(=O)[C@@H](NC(=O)[C@@H](N)c3ccccc3)[C@H]2SC1(C)C	3.59
CC#C[C@@]1(O)CC[C@H]2[C@@H]3CCC4=CC(=O)CCC4=C3[C@H](c3ccc(N(C)C)cc3)C[C@]21C	-7.59
Cc1cccc(CN2CCN([C@@H](c3ccccc3)c3ccc(Cl)cc3)CC2)c1	-11.7
Cc1ccsc1/C=C\C1=NCCCN1C	-9.18
CC(=O)O[C@H]1C[C@H]2CC[C@@H]3[C@@H](CC[C@]4(C)[C@H](OC(C)=O)[C@H]([N+]5(C)CCCCC5)C[C@@H]34)[C@]2(C)C[C@H]1[N+]1(C)CCCCC1	0.133
COc1cc(OC)c2c(c1Cl)O[C@@]1(C2=O)[C@H](C)CC(=O)C[C@@H]1OC	-13.8
O[C@H](c1cc(C(F)(F)F)nc2c(C(F)(F)F)cccc12)[C@H]1CCCCN1	-16.3
O=C(O)COCCN1CCN([C@@H](c2ccccc2)c2ccc(Cl)cc2)CC1	-9.07
C[N+]1(C)CC[C@@H](OC(=O)[C@@](O)(c2ccccc2)C2CCCC2)C1	-7.92
C[C@H](NCCC(c1ccccc1)c1ccccc1)c1ccccc1	-21.2
NCCC[C@H](N)CC(=O)N[C@H]1CNC(=O)[C@@H]([C@@H]2C[C@H](O)N=C(N)N2)NC(=O)/C(=C/NC(N)=O)NC(=O)[C@@H](CO)NC(=O)[C@@H](CO)NC1=O (β3hOrn-[Dap][dS][dS][ΔAla(Z-3-ureido)][X1]; lactam 1-C)	-7.09
C=CCO[C@@H](Cn1ccnc1)c1ccc(Cl)cc1Cl	-10.1
C#C[C@]1(O)CC[C@@H]2[C@H]3CCC4=CCCC[C@@H]4[C@@H]3CC[C@@]21C	-7.9
CC1(C)[C@@H](OC(=O)CCC(=O)O)CC[C@@]2(C)[C@H]1CC[C@@]1(C)[C@H]2C(=O)C=C2[C@H]3C[C@](C)(C(=O)O)CC[C@]3(C)CC[C@@]21C	-1.7
COc1ccc([C@@H]2CC(=O)c3c(O)cc(O)cc3O2)cc1O	-5.78
OCCOCCN1CCN([C@@H](c2ccccc2)c2ccc(Cl)cc2)CC1	8.41
C[C@H](CCC(=O)O)[C@H]1CC[C@@H]2[C@@H]3[C@@H](O)C[C@H]4C[C@@H](O)CC[C@@]4(C)[C@H]3CC[C@@]21C	-2.48
CN1CCO[C@H](c2ccccc2)c2ccccc2C1	-10.4
O=C(N[C@@H](CO)[C@@H](O)c1ccc([N+](=O)[O-])cc1)C(Cl)Cl	11.1
